In PubChem BioAssay:
Unmarked numbers belong to inactive results. Calls of active or inactive are those of the source.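 The calls were made as follows, unless noted: active = compounds giving at least 50% inhibition in the cell-based MKP-3 phosphatase rescue imaging test; inactive = the rest.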

The compounds below were run against Dual specificity protein phosphatase 6 (Homo sapiens) (UniProt Q16828) (assay: Primary imaging screen for DUSP6 inhibitors that restore phospho-Erk in transfected HeLa cells, chemical complementation (AID 609;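 also: phospho-Erk level distribution per well compared with pooled transfected vehicle control wells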)). Settings: HeLa MKP-3 transfected, phospho-Erk imaging KS statistic; at 10 µM; hits give high values; cells stimulated with TPA for 15 min.
Dual specificity protein phosphatase 6 (Homo sapiens), sequence (Q16828 whole entry, looked up): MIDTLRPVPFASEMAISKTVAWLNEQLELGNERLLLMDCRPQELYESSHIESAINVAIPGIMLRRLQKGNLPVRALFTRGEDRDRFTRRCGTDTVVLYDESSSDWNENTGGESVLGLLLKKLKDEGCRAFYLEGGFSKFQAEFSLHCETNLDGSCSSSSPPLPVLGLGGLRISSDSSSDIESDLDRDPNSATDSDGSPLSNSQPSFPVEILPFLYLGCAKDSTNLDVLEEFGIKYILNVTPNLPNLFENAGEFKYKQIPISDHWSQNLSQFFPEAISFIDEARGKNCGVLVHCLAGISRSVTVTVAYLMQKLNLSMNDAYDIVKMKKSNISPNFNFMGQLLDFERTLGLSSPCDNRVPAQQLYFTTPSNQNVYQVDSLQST

Row | Compound | inhibition
1 | COc1cc(NS(=O)(=O)c2ccc(N)cc2)nc(OC)n1 | 5.79%
2 | C=CCSc1nnc2n(CCc3ccccc3)c(=O)c3c4c(sc3n12)COC(C)(C)C4 | 9.91%
3 | COc1c2occc2c(OC)c2c(=O)cc(C)oc12 | 21.2%
4 | CCCn1c(=O)c2[nH]c(C3CCCC3)nc2n(CCC)c1=O | 3.59%
5 | CCOC(=O)Cc1nnc(Nc2cccc(O)c2)c2ccccc12 | -15.1%
6 | COc1ccc(C(=O)Cn2c(N3CCCCC3)nc3c2c(=O)n(C)c(=O)n3C)cc1OC | 3.5%
7 | CCn1cc(C(=O)O)c(=O)c2cc(F)c(N3CCNCC3)nc21 | 7.39%
8 | Cc1ccc(S(=O)(=O)NC(=O)NN2CCCCCC2)cc1 | 21.2%
9 | Cn1c(/C(C#N)=C/Nc2ccccn2)nc2ccccc21 | 5.26%
10 | COc1ccc(CNc2oc(COc3ccccc3Cl)nc2C#N)cc1 | 3.5%
11 | CC(NC(=O)NCCCC(=O)O)(C(F)(F)F)C(F)(F)F | -2.09%
12 | CC(NC(=O)Nc1nccs1)(C(F)(F)F)C(F)(F)F | -0.233%
13 | CCC1CCCCN1c1nc(-c2ccncc2)nc2ccccc12 (stereo not drawn) | 14%
14 | C=C(C)C1Cc2c(C)nn(-c3nc(C)cc(C)n3)c2C1 (stereo not drawn) | 1.98%
15 | CCCCOc1ccc(CC(=O)NO)cc1 | -0.493%
16 | COC(=O)c1cc(Br)c(=O)n(-c2nccs2)c1 | 38.2%
17 | Cc1ccc(NC(=O)CSC2=C(C#N)C(c3ccc4c(c3)OCO4)CC(=O)N2)cc1C (stereo not drawn) | 6.51%
18 | CCN(CC)C(=O)c1sc2nc(-c3cccs3)cc(-c3cccs3)c2c1N | 9.61%
19 | Cc1ccc(-c2nnc(-c3cccc(Br)c3)o2)cc1 | -15.1%
20 | CCCCOc1ccc(C(=O)Nc2ccc(N3CCN(C(C)=O)CC3)cc2)cc1 | 5.95%

Row | Compound | inhibition
21 | CCN(CC)CCNC(=O)c1ccc(NC(C)=O)cc1 | 5.79%
22 | COC(=O)c1ccccc1NC(=O)CSc1nnc(-c2ccncc2)o1 | 3.42%
23 | CN(C)C(CN1C(=O)C2CC=CCC2C1=O)c1cn(C)c2ccccc12 (stereo not drawn) | -3.95%
24 | CCOc1cc(C2Nc3ccccc3C(=O)N2c2ccccc2OC)ccc1O (stereo not drawn) | 9.07%
25 | Cc1cn2c(-c3ccncc3)nnc2s1 | 22.3%
26 | COc1ccc(/C(O)=C2/C(=O)C(=O)N(CCN(C)C)C2c2ccccn2)cc1OC (stereo not drawn) | 2.71%
27 | Cc1oc2nc(SCCCC(=O)NCCCO)nc(N)c2c1C | 3.56%
28 | C[C@@H]1CCC[C@H](C)N1NC(=O)c1ccc(Cl)c(S(N)(=O)=O)c1 | 21.2%
29 | O=C(CCCN1C(=O)c2ccccc2C1=O)N1CCC(c2ccccc2)C1 (stereo not drawn) | -3.5%
30 | O=C1C2CC=C(Cl)CC2C(=O)N1CNc1ccccn1 (stereo not drawn) | 1.98%
31 | COCCNC(=O)c1c(N)n(/N=C/c2cccs2)c2nc3ccccc3nc12 | 1.75%
32 | COC(=O)CC1SC(=O)NC1=O (stereo not drawn) | 5.26%
33 | N#Cc1nc(COc2ccc(Br)cc2)oc1N1CCCC1 | 6.04%
34 | CCOC(=O)C1CCN(C(C)=C2C(=O)c3ccccc3C2=O)CC1 | 7.73%
35 | CCSc1nnc(NC(=O)C(CC)(C(F)(F)F)C(F)(F)F)s1 | -9.53%
36 | N#CC1=C(N)OC2=C(C(=O)CCC2)C1CCc1ccccc1 (stereo not drawn) | 2.92%
37 | Cc1cc(OCC(=O)Nc2ccc3oc(-c4ccncc4)nc3c2)ccc1Cl | 7.73%
38 | CCSc1nc(O)c(C2OC(=O)c3c2ccc(OC)c3OC)c(=O)n1-c1ccccc1 (stereo not drawn) | 1.98%
39 | Cc1c(C)c2cc(Cl)c(O)c(CN3CCCCC3)c2oc1=O | 5.26%

These compounds were tested against Voltage-gated potassium channel subunit beta-2 (Rattus norvegicus) (UniProt P62483) (assay: inhibitors of rat Kvbeta2 reductase activity – biochemical, NADPH fluorescence, primary screen (AID 622;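 active = fluorescence slope higher than the sample average by over 3 SD, cut at about -0.22 in these data, passing the limit was not always enough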;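 also: slope of raw intensity against log time taken from 70 to 1610 s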)). Settings: recombinant KvBeta, 4-cyanobenzaldehyde reduction, at 10 µM, hits give high values.
Voltage-gated potassium channel subunit beta-2 (Rattus norvegicus), sequence (P62483 whole entry, looked up): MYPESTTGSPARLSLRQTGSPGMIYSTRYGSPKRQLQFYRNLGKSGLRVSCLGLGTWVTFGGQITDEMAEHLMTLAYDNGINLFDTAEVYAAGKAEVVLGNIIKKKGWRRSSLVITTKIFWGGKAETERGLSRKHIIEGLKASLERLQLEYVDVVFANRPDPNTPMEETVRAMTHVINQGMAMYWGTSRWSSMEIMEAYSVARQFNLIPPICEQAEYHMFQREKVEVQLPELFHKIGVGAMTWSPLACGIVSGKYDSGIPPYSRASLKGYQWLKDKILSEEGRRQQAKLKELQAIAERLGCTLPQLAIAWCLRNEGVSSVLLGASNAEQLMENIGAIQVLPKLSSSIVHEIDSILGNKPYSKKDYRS

Row | Compound | fluorescence slope
40 | COc1cc(NS(=O)(=O)c2ccc(N)cc2)nc(OC)n1 | -0.439
41 | C=CCSc1nnc2n(CCc3ccccc3)c(=O)c3c4c(sc3n12)COC(C)(C)C4 | -0.35
42 | COc1c2occc2c(OC)c2c(=O)cc(C)oc12 | -0.445
43 | CCCn1c(=O)c2[nH]c(C3CCCC3)nc2n(CCC)c1=O | -0.432
44 | CCOC(=O)Cc1nnc(Nc2cccc(O)c2)c2ccccc12 | -0.457
45 | COc1ccc(C(=O)Cn2c(N3CCCCC3)nc3c2c(=O)n(C)c(=O)n3C)cc1OC | -0.424
46 | CCn1cc(C(=O)O)c(=O)c2cc(F)c(N3CCNCC3)nc21 | -0.463
47 | Cc1ccc(S(=O)(=O)NC(=O)NN2CCCCCC2)cc1 | -0.457
48 | Cn1c(/C(C#N)=C/Nc2ccccn2)nc2ccccc21 | -0.224
49 | COc1ccc(CNc2oc(COc3ccccc3Cl)nc2C#N)cc1 | -0.551
50 | CC(NC(=O)NCCCC(=O)O)(C(F)(F)F)C(F)(F)F | -0.428
51 | CC(NC(=O)Nc1nccs1)(C(F)(F)F)C(F)(F)F | -0.47
52 | CCC1CCCCN1c1nc(-c2ccncc2)nc2ccccc12 (stereo not drawn) | -0.391
53 | C=C(C)C1Cc2c(C)nn(-c3nc(C)cc(C)n3)c2C1 (stereo not drawn) | -0.396
54 | CCCCOc1ccc(CC(=O)NO)cc1 | -0.547
55 | COC(=O)c1cc(Br)c(=O)n(-c2nccs2)c1 | -0.421
56 | Cc1ccc(NC(=O)CSC2=C(C#N)C(c3ccc4c(c3)OCO4)CC(=O)N2)cc1C (stereo not drawn) | -0.486
57 | CCN(CC)C(=O)c1sc2nc(-c3cccs3)cc(-c3cccs3)c2c1N | 1.5e-14 (active)
58 | Cc1ccc(-c2nnc(-c3cccc(Br)c3)o2)cc1 | -0.487
59 | CCCCOc1ccc(C(=O)Nc2ccc(N3CCN(C(C)=O)CC3)cc2)cc1 | -0.265

Row | Compound | fluorescence slope
60 | CCN(CC)CCNC(=O)c1ccc(NC(C)=O)cc1 | -0.442
61 | COC(=O)c1ccccc1NC(=O)CSc1nnc(-c2ccncc2)o1 | -0.471
62 | CN(C)C(CN1C(=O)C2CC=CCC2C1=O)c1cn(C)c2ccccc12 (stereo not drawn) | -0.474
63 | CCOc1cc(C2Nc3ccccc3C(=O)N2c2ccccc2OC)ccc1O (stereo not drawn) | -0.348
64 | Cc1cn2c(-c3ccncc3)nnc2s1 | -0.491
65 | COc1ccc(/C(O)=C2/C(=O)C(=O)N(CCN(C)C)C2c2ccccn2)cc1OC (stereo not drawn) | -0.47
66 | Cc1oc2nc(SCCCC(=O)NCCCO)nc(N)c2c1C | -0.522
67 | C[C@@H]1CCC[C@H](C)N1NC(=O)c1ccc(Cl)c(S(N)(=O)=O)c1 | -0.465
68 | O=C(CCCN1C(=O)c2ccccc2C1=O)N1CCC(c2ccccc2)C1 (stereo not drawn) | -0.453
69 | O=C1C2CC=C(Cl)CC2C(=O)N1CNc1ccccn1 (stereo not drawn) | -0.446
70 | COCCNC(=O)c1c(N)n(/N=C/c2cccs2)c2nc3ccccc3nc12 | -0.287
71 | COC(=O)CC1SC(=O)NC1=O (stereo not drawn) | -0.414
72 | N#Cc1nc(COc2ccc(Br)cc2)oc1N1CCCC1 | -0.434
73 | CCOC(=O)C1CCN(C(C)=C2C(=O)c3ccccc3C2=O)CC1 | -0.418
74 | CCSc1nnc(NC(=O)C(CC)(C(F)(F)F)C(F)(F)F)s1 | -0.447
75 | N#CC1=C(N)OC2=C(C(=O)CCC2)C1CCc1ccccc1 (stereo not drawn) | -0.527
76 | Cc1cc(OCC(=O)Nc2ccc3oc(-c4ccncc4)nc3c2)ccc1Cl | -0.458
77 | CCSc1nc(O)c(C2OC(=O)c3c2ccc(OC)c3OC)c(=O)n1-c1ccccc1 (stereo not drawn) | -0.416
78 | Cc1c(C)c2cc(Cl)c(O)c(CN3CCCCC3)c2oc1=O | -0.198
